Measured values published in PubChem BioAssay (EPA / NIEHS).
“And” between values parts separate entries of the source, which are not always exact repeats. Equal values may be shown once. The source holds several records for some structures; these can differ, active in one and inactive in another. The source made the active and inactive calls. How the source made its calls: active means hit-call score of the fitted dose curve at least 0.9, where 1 is the maximum; inactive means score below 0.9.

These compounds were tested on TIMP metallopeptidase inhibitor 2 (TIMP2), TIMP2 (gene 7077) (assay: BSK_KF3CT_TIMP2: BioMAP Diversity Plus: KF3CT Assay for TIMP metallopeptidase inhibitor 2 (TIMP2) Biomarker Activity (AID 2283071)). Settings: primary human keratinocytes with fibroblasts; actives raise or lower the signal.
Protocol: BSK_KF3CT is a cell-based, multiplexed-readout assay that uses keratinocytes and foreskin fibroblasts, a human skin primary cell co-culture, with measurements taken at 24 hours after chemical dosing in a 96-well plate.BSK_KF3CT_TIMP2 is an assay component measured in the BSK_KF3CT assay. It measures TIMP-2 antibody related to regulation of gene expression using ELISA technology.Data from the assay component BSK_KF3CT_TIMP2 was analyzed into 1 assay endpoint. This assay endpoint, BSK_KF3CT_TIMP2, was analyzed with bidirectional fitting relative to DMSO as the negative control and baseline of activity. Using a type of binding reporter, gain or loss-of-signal activity can be used to understand changes in the signaling as they relate to the gene TIMP2. Furthermore, this assay endpoint can be referred to as a primary readout, because this assay has produced multiple assay endpoints where this one serves a signaling function. To generalize the intended target to other relatable targets, this assay endpoint is annotated to the protease inhibitor intended target family, where the subfamily is metalloproteinase inhibitor.
The levels of cell surface (or secreted, indicated by the prefix "s") biomarker endpoints were measured by ELISA. Overt cytotoxicity to cells in confluent adherent cultures (all systems other than the BT system) was assessed by measuring total protein levels using sulforhodamine B (SRB) staining in parallel cultures at the time of biomarker measurements, indicated as SRB endpoints. For proliferation assays for adherent cell types, individual cell types are cultured at sub-confluence and relative cell numbers quantified by SRB staining at time points optimized for each system (48 h: 3C and CASM3C systems; 72 h: BT and HDF3CGF systems; 96 h: SAg system). SRB was performed by staining cells with 0.1% SRB after fixation with 10% TCA and reading wells at 560 nm.Viability and proliferation of PBMC (T cells) was quantified by Alamar Blue reduction for the SAg and BT systems. For PBMC viability (referred to as PBMC Cytotoxicity within the assay endpoint names), cells were plated (75,000/well in a 96-well plate) and then chemical samples added for 1 h before addition of activators, SEB and TSST-1 (20 ng/mL final concentration each). Cells were incubated for 90 h. Then, Alamar Blue (20 uL/well) (Invitrogen, Cat DAL1100) was added for 6 h, and the plates were read with a fluorescence microplate reader at 546/580 nm (excitation/emission). For PBMC proliferation, cells were plated and activated as above but incubated for only 16 h prior to addition of Alamar Blue. Plates were read after 6 h.

SMILES | AC50 | outcome
ClC1=C(Cl)[C@]2(Cl)[C@H]3[C@H]([C@@H]4C=C[C@H]3C4)[C@@]1(Cl)C2(Cl)Cl | 20 µM (active) | –
CCCCCOC(=O)c1ccccc1C(=O)OCCCCC | – | inactive
O=C(O)C1C2CCC(O2)C1C(=O)O (stereo not given) | – | inactive
N#CC(Br)(Br)C(N)=O | – | inactive
O=[N+]([O-])C(Br)(CO)CO | 28.5 µM (active) | –
CCC(C)c1ccc(O)cc1 (stereo not given) | – | inactive
O=C(Nc1ccccc1)c1ccccc1I | – | inactive
c1ccc(NNc2ccccc2)cc1 | – | inactive
Clc1ccc(Cl)c(Cl)c1 | – | inactive
Nc1ccc(Oc2ccc(N)cc2)cc1 | – | inactive
O=P(OCCCl)(OCCCl)OCCCl | – | inactive
ClC1=C(Cl)C2(Cl)C3C(Cl)C=CC3C1(Cl)C2(Cl)Cl (stereo not given) | 24.6 µM (active) | –
[O-][Cl+]O | – | inactive
Cn1cc(-c2ccccc2)c(=O)c(-c2cccc(C(F)(F)F)c2)c1 | – | inactive
N#CC(Br)Br | – | inactive
CN(C)c1ccc(C(=O)c2ccc(N(C)C)cc2)cc1 | – | inactive
CCCCCCCCCCCCCN1CC(C)OC(C)C1 (stereo not given) | – | inactive
CN(C)C(=O)Nc1ccc(Cl)cc1 | – | inactive
c1ccc(C2CO2)cc1 (stereo not given) | – | inactive
Nc1ccc(N=Nc2ccccc2)cc1 | – | inactive

SMILES | AC50 | outcome
CO[C@@H]1[C@H](OC(=O)NC(=O)CCl)CC[C@]2(CO2)[C@H]1[C@@]1(C)O[C@@H]1CC=C(C)C | – | inactive
c1ccc2c(c1)oc1ccccc12 | – | inactive
CCNS(=O)(=O)C(F)(F)C(F)(F)C(F)(F)C(F)(F)C(F)(F)C(F)(F)C(F)(F)C(F)(F)F | 48.2 µM (active) and 54.7 µM (active) | inactive
COC(=O)Nc1nc2ccccc2[nH]1 | – | inactive
CCOc1cccc(C2(N3CCN(c4ccccc4)CC3)CCC(C)CC2)c1 (stereo not given) | – | inactive
[As]#[In] | – | inactive
Brc1ccc(Oc2ccccc2)cc1 | – | inactive
OCCCl | – | inactive
Clc1ccccc1Cl | – | inactive
CCCSC(=O)N(CCC)CCC | – | inactive
Cc1cccc(N)c1N | – | inactive
Nc1ccc(Cl)cc1N | – | inactive
Nc1ccc([N+](=O)[O-])cc1 | – | inactive
O=C1CCCO1 | – | inactive
Clc1ccc(C(c2ccc(Cl)cc2)C(Cl)(Cl)Cl)cc1 | 11.7 µM (active) | –
c1ccc2c(c1)-c1cccc3cccc-2c13 | – | inactive
CN(C)c1ccccc1 | – | inactive
CNC(=O)Oc1cccc2c1OC(C)(C)C2 | – | inactive
CCN(CC)N=O | – | inactive
